These results are taken from PubChem BioAssay (NCI).

Some test systems named below: NCI-H23 lung; NCI-H226 lung; NCI-H322M lung; HOP-62 NSCLC; NCI-H460 lung; HOP-92 NSCLC; NCI-H522 lung; A549/ATCC NSCLC; 786-0 renal; COLO 205 colon.
Holding throughout (assay): NCI-60 one-dose screen, 48 h (100 = growth as untreated, 0 = no growth, -100 = all killed)
What all share (details): 10 µM unless noted

Compounds without any hit were thinned out: in the full panel of roughly 83,000, 20% have a hit.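 Single-concentration screen, 48 h exposure, 96-well plates. Endpoint: percent growth. Below 10 = active.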 A number with no mark means an inactive call. Calls of active or inactive are those of the source.

In the case of `CC1(C)CC[C@]23CC[C@]4(C)[C@H](CC[C@@H]5[C@@]6(C)C/C(=C/c7ccncc7)C(=O)C(C)(C)[C@@H]6CC[C@]54C)[C@H]2[C@H]1OC3=O`, the growth with NCI-H23 lung was 61.4% [100 µM]; in the experiment with NCI-H226 lung, 77.4% [100 µM]; with NCI-H322M lung it was 96.5% [100 µM]; in the experiment with HOP-62 NSCLC, 10.2% [100 µM]; with NCI-H460 lung, 51% [100 µM]; in the experiment on HOP-92 NSCLC, 16.8% [100 µM]. Also, the growth is 50.9% [100 µM] with NCI-H522 lung, 70.1% [100 µM] in the experiment with A549/ATCC NSCLC, 31% [100 µM] with 786-0 renal and 90.5% [100 µM] in the experiment on COLO 205 colon.

For `CNC(=O)c1cc(Oc2ccc3nc(NC(=O)c4ccc5ncccc5c4)sc3c2)ccn1`, the growth is 92.7% in the experiment with NCI-H23 lung; 68.6% with NCI-H226 lung; 99% with NCI-H322M lung; 112% in the experiment with HOP-62 NSCLC; 98.6% in the experiment with NCI-H460 lung; 110% in the experiment on HOP-92 NSCLC. In addition, the growth is 54.3% with NCI-H522 lung, 76.5% in the experiment with A549/ATCC NSCLC, 98.4% with 786-0 renal and 95.8% in the experiment with COLO 205 colon.

As for `O=C(Nc1ccc(Nc2ccncc2)cc1)c1ccc([N+](=O)[O-])cc1`, the growth in the experiment with NCI-H23 lung was 81%; in the experiment with NCI-H226 lung it was 91.1%; in the experiment with NCI-H322M lung it was 90.4%; in the experiment on HOP-62 NSCLC, 61.7%; with NCI-H460 lung it was 77.5%; in the experiment with HOP-92 NSCLC it was 51.1%. The growth with NCI-H522 lung is 52.6%; in the experiment with A549/ATCC NSCLC, 72.4%; in the experiment on 786-0 renal it was 56.7%; in the experiment on COLO 205 colon, -50.3% (active).

In the case of `CC(C)C1=NOC(=O)C1=Cc1cn(-c2cccnc2)nc1-c1ccccc1`, the growth was 107% with NCI-H23 lung; 106% in the experiment with NCI-H226 lung; 100% in the experiment on NCI-H322M lung; 100% with HOP-62 NSCLC; 103% in the experiment with NCI-H460 lung; 92.6% with HOP-92 NSCLC. For the same compound, the growth was 82.7% in the experiment with NCI-H522 lung, 94.8% with A549/ATCC NSCLC, 82.2% with 786-0 renal and 107% in the experiment with COLO 205 colon.

`CCN(CC)CCCCCCNc1cccc2cc(Br)cnc12`: the growth in the experiment with NCI-H23 lung is 85.7%; in the experiment with NCI-H226 lung, 108%; in the experiment on NCI-H322M lung, 94.3%; in the experiment on HOP-62 NSCLC, 118%; in the experiment with NCI-H460 lung it was 87.3%; with HOP-92 NSCLC it was 71.6%. The growth is 26.7% in the experiment on NCI-H522 lung, 97.8% in the experiment with A549/ATCC NSCLC, 92.8% in the experiment on 786-0 renal and 89.9% in the experiment on COLO 205 colon.

As to `Nc1cccc2c1C(=O)c1cccc(NC(=O)c3ccccc3)c1C2=O`, the growth is 29.9% in the experiment with NCI-H23 lung; 52.2% with NCI-H226 lung; -7.76% (active) in the experiment with NCI-H322M lung; 38.7% in the experiment with HOP-62 NSCLC; 7.2% (active) in the experiment on NCI-H460 lung; 53.2% in the experiment with HOP-92 NSCLC. For the same compound, the growth in the experiment with NCI-H522 lung is -28.5% (active); in the experiment on A549/ATCC NSCLC it was 28.6%; in the experiment with 786-0 renal, 37.5%; in the experiment with COLO 205 colon, -11.5% (active).

For `CC1(C)CC[C@]2(C(=O)O)CC[C@]3(C)C(=CC[C@@H]4[C@@]5(C)C/C(=C/c6ccco6)C(=O)C(C)(C)[C@@H]5CC[C@]43C)[C@@H]2C1`, the growth in the experiment with NCI-H23 lung was -25.6% [100 µM] (active); in the experiment on NCI-H226 lung, -42.4% [100 µM] (active); in the experiment with NCI-H322M lung, -48.8% [100 µM] (active); with HOP-62 NSCLC, -85.3% [100 µM] (active); in the experiment on NCI-H460 lung it was -55.9% [100 µM] (active); in the experiment on HOP-92 NSCLC, -82.1% [100 µM] (active). For the same compound, the growth in the experiment with NCI-H522 lung was -39.3% [100 µM] (active); with A549/ATCC NSCLC, -4.53% [100 µM] (active); in the experiment on 786-0 renal, -19.5% [100 µM] (active); with COLO 205 colon, -80.7% [100 µM] (active).

With `CC(C)c1ccc(C(=O)Nc2nc3ccc(O)cc3s2)cc1`, the growth with NCI-H23 lung is 51.4%; with NCI-H226 lung, 66.6%; in the experiment with NCI-H322M lung, 62.2%; in the experiment with HOP-62 NSCLC, 93.1%; with NCI-H460 lung, 3.97% (active); with HOP-92 NSCLC, 50%. In addition, the growth with NCI-H522 lung is 39.6%; in the experiment with A549/ATCC NSCLC, 33.5%; in the experiment with 786-0 renal, 0.538% (active); in the experiment with COLO 205 colon it was 33%.

As to `CCN(CC)CCCC(C)Nc1c2ccc(C)cc2nc2ccc(OC)cc12` (stereo not given), the growth in the experiment on NCI-H23 lung was 41.8%; with NCI-H226 lung it was 42.4%; in the experiment with NCI-H322M lung, 10.9%; in the experiment on HOP-62 NSCLC, 45%; in the experiment with NCI-H460 lung it was -44.3% (active); with HOP-92 NSCLC, 40.8%. Further, the growth is 51.1% in the experiment with NCI-H522 lung, 14.7% with A549/ATCC NSCLC, 33% with 786-0 renal and -40.4% (active) in the experiment with COLO 205 colon.

As to `CC(C)(C)OC(=O)N1C=C/C(=C\Cn2cc(-c3ccccc3)nn2)CC1`, the growth was 65% with NCI-H23 lung; 72% in the experiment on NCI-H226 lung; 80.9% in the experiment with NCI-H322M lung; 89.3% in the experiment with HOP-62 NSCLC; 84.7% in the experiment on NCI-H460 lung; 62.9% in the experiment with HOP-92 NSCLC. In addition, the growth in the experiment with NCI-H522 lung was 74.6%; with A549/ATCC NSCLC, 83.8%; with 786-0 renal, 79.6%; with COLO 205 colon, 109%.

Turning to `C[C@H]1[C@H](C)CC[C@]2(C(=O)O)CC[C@]3(C)C(=CC[C@@H]4[C@@]5(C)C/C(=C/c6ccco6)C(=O)C(C)(C)[C@@H]5CC[C@]43C)[C@H]12`, the growth is -81.1% [100 µM] (active) with NCI-H23 lung; -52.3% [100 µM] (active) with NCI-H226 lung; -73.4% [100 µM] (active) in the experiment on NCI-H322M lung; -75.7% [100 µM] (active) in the experiment on HOP-62 NSCLC; -55.6% [100 µM] (active) in the experiment on NCI-H460 lung; -87.7% [100 µM] (active) in the experiment with HOP-92 NSCLC. The growth in the experiment with NCI-H522 lung was -82.7% [100 µM] (active); with A549/ATCC NSCLC it was -52.5% [100 µM] (active); in the experiment with 786-0 renal, -40.3% [100 µM] (active); in the experiment on COLO 205 colon it was -60.9% [100 µM] (active).

With `CCOC(=O)C1=C(C(=O)c2ccc(Br)cc2)C(c2ccc(Br)cc2)NC(=S)N1` (stereo not given), the growth with NCI-H23 lung was 98%; with NCI-H226 lung, 94.9%; in the experiment on NCI-H322M lung, 97.3%; with HOP-62 NSCLC, 88.4%; with NCI-H460 lung, 101%; in the experiment on HOP-92 NSCLC it was 96.3%. Also, the growth with NCI-H522 lung was 95.9%; with A549/ATCC NSCLC, 100%; with 786-0 renal, 106%; in the experiment with COLO 205 colon, 118%.
